About 550 (24%) of roughly 2,300 compounds were called active. How the calls were made is not given here. Only a sample is shown. Results with a measured potency or affinity are listed apart.
assay: Vero E6 cell cytotoxicity, dose response, cytotoxicity control for non-replicating M. tuberculosis project, secondary assay (AID 492998); conditions: series mostly up to 20 µM; viability: at the top concentration;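 further: 100% = vehicle-treated cells and 0% = background wells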

Row | Structure (SMILES) | viability
1 | O=C(C/C=N\OCc1ccc([N+](=O)[O-])cc1)Nc1ccc(F)cc1F | 102% (inactive)
2 | O=C1c2ccccc2C(=O)N1CCOc1ccc(F)cc1 | 94.9% (inactive)
3 | Cc1cc(C)cc(OC(=O)CCN2C(=O)c3ccccc3C2=O)c1 | 90% (inactive)
4 | O=c1oc2ccccc2c(Nc2ccccc2O)c1[N+](=O)[O-] | 108% (inactive)
5 | CCOc1ccc(NC(=O)c2nnn(CC(=O)Nc3ccccc3OC)c2N)cc1 | 89.8% (inactive)
6 | O=C(c1cc2ccccc2o1)N1CCN(Cc2ccccc2)CC1 | 104% (inactive)
7 | C/C(=N\NC(=O)c1ccc([N+](=O)[O-])c(C)c1)c1ccccc1Cl | 85.1% (inactive)
8 | C/C(=N\NC(=O)c1ccccc1)c1nc2ccccc2n1C | 104% (inactive)
9 | COc1cc(/C=N/N(C)C)ccc1OC(=O)c1cccs1 | 94.7% (inactive)
10 | Cc1cc(Cl)cc(C)c1OCCCCn1ccnc1 | 90.3% (inactive)
11 | Clc1ccc(SCCCCn2ccnc2)cc1 | 73.8% (inactive)
12 | Cc1ccc(CCC(=O)Nc2ccccc2F)s1 | 103% (inactive)
13 | O=C(COC(=O)c1ccccc1)NCc1cccs1 | 98.4% (inactive)
14 | O=C(CCc1ccc(Oc2cc([N+](=O)[O-])cc([N+](=O)[O-])c2)cc1)N1CCCCC1 | 87.9% (inactive)
15 | CSc1nn(-c2ccc(C(=O)OCC(=O)NC(=O)NC(C)C)cc2)c(=S)s1 | 98.1% (inactive)
16 | CCN1C(=O)CC(N2CCC(c3nc4ccccc4[nH]3)CC2)C1=O (stereo not given) | 99.8% (inactive)
17 | CC(NCCCOc1cccc2ccccc12)c1ccccc1 (stereo not given) | 74.2% (inactive)
18 | O=C(COC(=O)c1ccccc1)NC12CC3CC(CC(C3)C1)C2 | 79% (inactive)
19 | CCOC(=O)C1CSC(CC(=O)Nc2ccc(Cl)c(Cl)c2)C(=O)N1 (stereo not given) | 101% (inactive)
20 | O=C(C/C=N\OCc1ccc([N+](=O)[O-])cc1)Nc1ccc(Cl)cc1 | 112% (inactive)
21 | NC(=O)c1ccc(-c2ccc(Br)cc2)o1 | 87.4% (inactive)
22 | O=C(Nc1cccnc1)c1ccc(-c2ccc(Cl)cc2)o1 | 101% (inactive)
23 | CCOc1ccc(C(=O)Nc2ccc(N3CCN(C)CC3)cc2)cc1Br | 74.8% (inactive)
24 | O=C(Nc1nccs1)c1ccc(-c2ccc(Cl)cc2)o1 | 90.6% (inactive)

Row | Structure (SMILES) | viability
25 | O=C(CN1CCC(Cc2ccccc2)CC1)NC(=O)NC1CCCCC1 | 97.5% (inactive)
26 | Cc1ccc2[nH]c3c(c2c1)CCCC3NCCO (stereo not given) | 106% (inactive)
27 | Cc1ccc(-c2nnc(-c3ccccc3)o2)cc1 | 94.8% (inactive)
28 | c1ccc(-c2n[nH]c(-c3ccccn3)n2)nc1 | 89.1% (inactive)
29 | CCOC(=O)N1CCC(NC(=O)C2CCN(c3nc(-c4ccc(OC)cc4)no3)CC2)CC1 | 97.2% (inactive)
30 | COc1cccc(OC(=O)c2cc3ccccc3oc2=O)c1 | 105% (inactive)
31 | CCOC(=O)Cn1cc(C#N)c2cccc(CC)c21 | 98.7% (inactive)
32 | Cc1ccc(S(=O)(=O)NCC(=O)OCCOc2cccc(Cl)c2)cc1 | 98.4% (inactive)
33 | Cc1cccnc1NC(=O)C1COc2ccccc2O1 (stereo not given) | 104% (inactive)
34 | O=C(OCc1nnc(-c2ccccc2)o1)c1cc([N+](=O)[O-])ccc1Cl | 115% (inactive)
35 | CC(C)OC(=O)c1c2c(n3ccccc13)C(=O)c1ccccc1C2=O | 80.7% (inactive)
36 | O=C(c1ccc(Br)o1)N1CCC(Cc2ccccc2)CC1 | 95.1% (inactive)
37 | O=C(COc1ccc(Br)cc1)Nc1ccc([N+](=O)[O-])cn1 | 101% (inactive)
38 | O=C(N/N=C/c1coc2ccccc2c1=O)c1ccc(Cl)cc1 | 95.9% (inactive)
39 | O=C(OCC(=O)N1CCN(c2ccccc2)CC1)c1ccc(Cl)cc1[N+](=O)[O-] | 95.6% (inactive)
40 | COC(=O)C1=C(N)OC2=C(C(=O)CC(C)(C)C2)C1c1cccnc1 (stereo not given) | 94.6% (inactive)
41 | O=C(OCC(=O)N1CCCC1)c1cc(Br)ccc1Cl | 102% (inactive)
42 | O=C(N/N=C/c1ccccn1)c1cccc(S(=O)(=O)Nc2ccccc2Cl)c1 | 87.2% (inactive)
43 | Cc1ccc2oc(=O)c3cc(C(=O)NCCCN4CCCCCC4)sc3c2c1 | 94% (inactive)
44 | CS(=O)(=O)Nc1cccc2cccnc12 | 71.2% (inactive)
45 | Cc1cc(C)n2nc(S(=O)(=O)Nc3c(Cl)cccc3Cl)nc2n1 | 103% (inactive)
46 | CC1C/C(=N/NC(=O)c2cccc(F)c2)c2ccc(O)cc2C1 (stereo not given) | 101% (inactive)
47 | O=C(Nc1nccs1)c1ccccn1 | 95.1% (inactive)
48 | O=C(NNc1nc2ccccc2s1)c1ccc(F)cc1 | 91.5% (inactive)

Row | Structure (SMILES) | viability
49 | O=C(Nc1c(F)cc(F)cc1Br)c1cc(-c2ccccc2)on1 | 93.9% (inactive)
50 | CCOCC(=O)Nc1nc2ccc(C)cc2s1 | 109% (inactive)
51 | O=C(O)c1ccccc1-c1ccccc1C(=O)Nc1nc2ccccc2s1 | 106% (inactive)
52 | Cc1ccc2nc(NC(=O)COC(=O)c3ccc(Br)o3)sc2c1 | 100% (inactive)
53 | CC1=NN(C(=O)c2ccccc2Cl)C(O)(c2ccccc2)C1 (stereo not given) | 105% (inactive)
54 | CCc1nnc(N/N=C/c2ccc(N3CCC(C)CC3)c([N+](=O)[O-])c2)n1N | 103% (inactive)
55 | COc1ccc(C(=O)COC(=O)c2ccccc2O)c(OC)c1 | 93.9% (inactive)
56 | COC(=O)c1cc(/C=C/c2ccccc2)on1 | 82% (inactive)
57 | COc1cc(/C=C2/C(=O)NN(c3ccc(Cl)cc3)C2=O)ccc1OC(=O)c1ccco1 | 100% (inactive)
58 | CC(C)CNc1nc(=S)nc(N(C)C)[nH]1 | 106% (inactive)
59 | Cc1cccc(NC(=O)COC(=O)CCc2c[nH]c3ccccc23)c1 | 103% (inactive)
60 | O=C(OCC(=O)N1CCN(c2ccccc2)CC1)c1ccc2ccccc2n1 | 88.3% (inactive)
61 | O=[N+]([O-])c1ccc(CN2CCN(c3ccc(F)cc3)CC2)o1 | 101% (inactive)
62 | CCOC(=O)c1cc(-c2csc(COc3ccccc3Cl)n2)on1 | 100% (inactive)
63 | O=C(NCCc1ccccc1)c1nc(-c2cccs2)no1 | 96.4% (inactive)
64 | COc1cccc2cc(C(=O)NCc3ccc(F)cc3)c(=N)oc12 | 103% (inactive)
65 | c1cncc(-c2noc(CC3CCCCC3)n2)c1 | 106% (inactive)
66 | CCN1CCC(=NNC(=O)c2ccco2)CC1 | 112% (inactive)
67 | O=C1NC2(CCC3(CC2)OCCO3)NN1c1ccc(Cl)cc1 | 91.6% (inactive)
68 | CC(NC(=O)c1cccc(F)c1)C1CC2CCC1C2 (stereo not given) | 109% (inactive)
69 | Cc1ccc(C(C)C)c(OCC(=O)OCc2c(C)noc2C)c1 | 88.1% (inactive)
70 | CC1CCN(C(=O)c2ccc(-c3ccccc3Cl)o2)CC1 | 89.8% (inactive)
71 | Cc1ccc(C(=O)n2c(N)nc3ccccc32)cc1 | 78.2% (inactive)
72 | CCn1c(-c2ccco2)nc2ccccc21 | 91.9% (inactive)

Row | Structure (SMILES) | viability
73 | CCCn1c(CNc2ccccc2O)nc2ccccc21 | 74.6% (inactive)
74 | O=C(Nc1nc2ccccc2n1CCN1CCCC1)c1ccc(Cl)cc1 | 91.2% (inactive)
75 | Cc1ccc(CC(=O)Nc2ccc(Cl)cn2)cc1 | 101% (inactive)
76 | COc1cccc(-c2cc3nc4c(c(NCC(C)(C)CN(C)C)n3n2)CCCC4)c1 | 70.8% (inactive)
77 | CCOC(=O)CC(NS(=O)(=O)Cc1ccccc1)c1ccc(C)cc1 (stereo not given) | 80% (inactive)
78 | CCOC(=O)COn1c2c(c3c4no[n+]([O-])c4ccc31)CCCC2 | 99.8% (inactive)
79 | COC(=O)c1ccccc1NC(=O)C1CC(c2ccc(F)cc2)=NO1 (stereo not given) | 79.8% (inactive)
80 | COc1cc(/C=C2/C(=O)NN(c3cccc(C)c3)C2=O)ccc1OC(=O)c1ccco1 | 99.8% (inactive)
81 | O=C(Oc1cccc2cccnc12)c1cccc(-n2cnnn2)c1 | 97.1% (inactive)
82 | Cc1nc2ccc(NC(=O)c3ccc([N+](=O)[O-])cc3[N+](=O)[O-])cc2s1 | 90.1% (inactive)
83 | CCN(CC)CCNC(=O)c1[nH]c2ccc(OCc3ccccc3)cc2c1C | 80.3% (inactive)
84 | CSc1ccccc1NC(=O)c1cc(C(C)C)on1 | 91.5% (inactive)
85 | O=C(COc1ccc(-c2ccccc2)cc1)Nc1cccnc1 | 91.4% (inactive)
86 | CCOC(=O)c1cc2cc3ccccc3cc2oc1=O | 99.8% (inactive)
87 | O=C(OCC(=O)N1CCCCC1)c1cc2ccccc2cc1O | 92.3% (inactive)
88 | CCOC(=O)COc1ccc(C(=O)c2ccccc2)c(O)c1 | 99.3% (inactive)
89 | Cc1ccn2nc(S(=O)(=O)Nc3c(F)cccc3F)nc2n1 | 104% (inactive)
90 | CN(C)CC/C=C1\c2cc(Cl)ccc2Sc2cc(F)c(F)cc21 | 81.6% (inactive)
91 | Nc1nc2ccccc2n1C(=O)c1ccc(F)cc1 | 88.6% (inactive)
92 | COc1ccc(C(=O)Nc2ccccc2C(=O)N/N=C/c2ccco2)cc1 | 102% (inactive)
93 | Cn1c(NC(=O)c2ccccc2)nc2ccccc21 | 78.7% (inactive)
94 | CCn1cc(/C=N\NC(=O)c2ccc(F)cc2)cn1 | 110% (inactive)
95 | Cc1nc2ccc(NC(=O)COc3cccc(F)c3)cc2s1 | 99.7% (inactive)
96 | O=C(COC(=O)c1cccc([N+](=O)[O-])c1)NCc1cccs1 | 99.3% (inactive)

Row | Structure (SMILES) | viability
97 | COc1ccc(CN2CCC(C(=O)Nc3ccc(Oc4cccnc4)cc3)CC2)c(C)c1C | 91.2% (inactive)
98 | CSCCOC(=O)COc1ccc(/C=N/NC(=O)c2c(Cl)cnn2C)cc1 | 101% (inactive)
99 | O=C(COc1ccc(Br)cc1)N/N=C1/SCC(=O)N1Cc1ccco1 | 91.2% (inactive)
100 | O=C(C/C=N\OCc1ccc([N+](=O)[O-])cc1)Nc1ccc(Br)cc1 | 85.4% (inactive)
101 | COc1ccccc1CCNC(=O)c1ccc(C)o1 | 102% (inactive)
102 | NC1=NC[C@H](Cc2ccc(O)cc2)N1CCc1cccc2ccccc12 | 89.6% (inactive)
103 | O=C(N/N=C/C=C/c1ccccc1)c1ccccn1 | 106% (inactive)
104 | CCCCCCCC(=O)N/N=C(/C)c1c(O)cc(C)oc1=O | 84.1% (inactive)
105 | CCc1ccc(/C=N/NC(=O)c2ccccn2)cc1 | 97.9% (inactive)
106 | CCCCCCCC(=O)NNC(=O)c1ccc(F)cc1 | 89.9% (inactive)
107 | Cc1ccc(NCCC(=O)c2cccs2)cc1 | 86.7% (inactive)
108 | Cc1ccc(-c2noc(CCCC(=O)Nc3cccnc3)n2)cc1 | 93.5% (inactive)
109 | CCCc1cc(C(=O)Nc2ccccc2SC)no1 | 109% (inactive)
110 | COC(=O)CCCC(=O)N1CCCC(C(=O)c2ccc(-c3ccccc3)cc2)C1 (stereo not given) | 105% (inactive)
111 | CSc1nnc(Cc2ccc3c(c2)OCO3)o1 | 103% (inactive)
112 | COc1cccc(/C=N/N2C(=O)CSC2=S)c1O | 81% (inactive)
113 | O=C(OCn1nnc2ccccc2c1=O)c1cccs1 | 104% (inactive)
114 | COc1ccc2cc(C(=O)C3CCCN(Cc4cccc(C)n4)C3)ccc2c1 (stereo not given) | 73% (inactive)
115 | S=c1c2c(nc3nc[nH]n13)CCC2 | 101% (inactive)
116 | CC1(C)CC(=O)C2=C(C1)OC(N)=C(C#N)C2C#Cc1ccccc1 (stereo not given) | 101% (inactive)
117 | Cc1ccc(NC(=O)C(=O)NNC(=O)c2ccccc2C)cc1Cl | 87.8% (inactive)
118 | O=C(NC1CCOc2ccccc21)c1ccc(Cl)nc1 (stereo not given) | 92.5% (inactive)
119 | CCOC(=O)COc1ccc(C(=O)Nc2cccc(Cl)c2C)cc1 | 91.2% (inactive)
120 | CCOC(=O)C(=CNNc1cccc(Cl)c1)C(=O)OCC | 90.4% (inactive)

From PubChem BioAssay AID492998 (Southern Research Specialized Biocontainment Screening …, 2010)
